An excerpt weighted towards active compounds, which were near 2.4% of everything screened.
TLR4-MyD88 BLA: TLR4-MyD88 interaction inhibition in cells; HeLa CL3-4 TLR4/MyD88 BLA complementation, FRET ratio; inhibition, % at 8.4 µM; 200,000 compounds, 0.18% hits; AID 861; in the data active = inhibition above about 25%;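 also: 0% = vehicle and 100% = reference inhibitor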
HTR2A ag: agonists of mouse serotonin 5-HT2A receptor (HTR2A); activation, % at 7.6 µM; P35363; AID 624169; CHO-K1 mHTR2A beta-arrestin complementation, luminescence; percent of 30 µM serotonin response; 360,000 compounds, 0.66% hits;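 active = activation above a run cutoff, the mean activation of all tested compounds plus 3 SD, cut at about 14% in these data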;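 also: 0% = plate median of compound wells and 100% = 30 µM serotonin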
NOD2 RIPK2 PPI: blocks binding of human NOD2 to RIPK2 | O43353 | CHO BLA complementation NOD2-RIPK2, CCF4 ratio | inhibition, % at 4.98 µM | 360,000 compounds, 0.38% hits | AID 624267; in the data active = inhibition above about 21%;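 also: 0% = vehicle only and 100% = reference blocker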
CRFBP-R2 block: antagonists of CRF-binding protein/CRF-R2 receptor complex; inhibition, % at 11.8 µM; HEK293 CRF-R2/CRF-BP, CRF-induced calcium fluorescence; 350,000 compounds, 0.59% hits;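 active = inhibition of the ligand-induced calcium signal above about 50% at the single tested concentration, limit read from the data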
ABHD5 PLIN5 PPI: inhibitors of human ABHD5-perilipin-5 interaction. 360,000 compounds, 0.78% hits. Q00G26+Q8WTS1. inhibition, % at 4 µM. Split G. princeps luciferase complementation, luminescence, 4 h;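 active = inhibition above the mean inhibition across every tested compound plus 3 SD, cut at about 22% in these data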;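 also: 0% = DMSO only wells and the 100% control is not disclosed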
TLR9-MyD88 block: inhibitors of human TLR9-MyD88 binding. Q9NR96+Q99836. CHO BLA complementation TLR9-MyD88, CCF4 FRET ratio. inhibition, % at 4.98 µM. 340,000 compounds, 0.21% hits. AID 504734;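 active = inhibition above the mean over all tested compounds plus 3 SD, cut at about 21% in these data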;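 also: 0% = DMSO only wells and 100% = clavulanate BLA inhibitor control wells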
Target sequence (Q99836 whole entry, looked up): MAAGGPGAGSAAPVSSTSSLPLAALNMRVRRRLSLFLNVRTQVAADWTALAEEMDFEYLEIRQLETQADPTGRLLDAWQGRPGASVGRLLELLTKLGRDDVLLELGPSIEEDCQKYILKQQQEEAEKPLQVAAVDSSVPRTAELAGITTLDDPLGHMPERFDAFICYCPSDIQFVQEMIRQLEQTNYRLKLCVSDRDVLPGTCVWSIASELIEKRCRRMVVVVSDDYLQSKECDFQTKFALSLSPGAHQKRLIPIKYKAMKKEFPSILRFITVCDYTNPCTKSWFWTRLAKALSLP
Target sequence (Q9NR96 whole entry, looked up): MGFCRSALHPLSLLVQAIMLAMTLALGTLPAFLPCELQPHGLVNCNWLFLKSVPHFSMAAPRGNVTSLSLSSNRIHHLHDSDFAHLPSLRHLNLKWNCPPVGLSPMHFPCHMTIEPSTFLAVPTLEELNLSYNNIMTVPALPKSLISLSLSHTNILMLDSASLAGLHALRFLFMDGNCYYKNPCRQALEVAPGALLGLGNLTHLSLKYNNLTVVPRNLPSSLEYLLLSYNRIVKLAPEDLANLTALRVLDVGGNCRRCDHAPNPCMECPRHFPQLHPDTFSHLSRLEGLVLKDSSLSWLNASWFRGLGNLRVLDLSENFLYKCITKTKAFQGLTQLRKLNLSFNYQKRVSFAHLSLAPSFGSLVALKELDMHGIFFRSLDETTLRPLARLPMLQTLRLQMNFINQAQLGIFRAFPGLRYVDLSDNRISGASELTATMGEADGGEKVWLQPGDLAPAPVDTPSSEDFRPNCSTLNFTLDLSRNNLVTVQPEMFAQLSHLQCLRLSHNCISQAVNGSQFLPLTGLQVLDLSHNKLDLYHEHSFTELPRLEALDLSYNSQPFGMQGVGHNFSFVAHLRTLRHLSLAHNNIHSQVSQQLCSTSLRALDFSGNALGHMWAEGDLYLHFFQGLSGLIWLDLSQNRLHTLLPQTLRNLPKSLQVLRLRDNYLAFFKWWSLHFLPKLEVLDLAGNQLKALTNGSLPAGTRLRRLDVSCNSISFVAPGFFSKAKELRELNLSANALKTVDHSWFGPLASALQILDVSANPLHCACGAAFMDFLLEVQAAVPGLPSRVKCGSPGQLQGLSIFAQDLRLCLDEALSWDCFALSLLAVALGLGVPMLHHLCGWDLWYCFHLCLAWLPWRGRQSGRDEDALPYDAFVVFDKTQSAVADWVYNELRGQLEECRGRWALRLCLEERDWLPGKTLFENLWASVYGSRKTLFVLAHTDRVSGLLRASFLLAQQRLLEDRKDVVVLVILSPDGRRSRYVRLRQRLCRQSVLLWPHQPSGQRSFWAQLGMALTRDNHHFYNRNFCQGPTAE
ABHD5 PLIN5 conf: confirmation of human ABHD5-PLIN5 interaction inhibitors; 2,200 compounds, 67% hits; inhibition, % at 4 µM; biochemical ABHD5-PLIN5 interaction, luminescence; shares compounds with ABHD5 PLIN5 PPI; in the data active = inhibition above about 23%;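 also: 0% = DMSO vehicle wells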
HNF4 split-luc: HNF4 split-luciferase signal hit, counter-screen. shares compounds with ABHD5 PLIN5 PPI. HNF4 dimerization, luminescence, biochemical. inhibition, % at 4 µM. 2,200 compounds, 77% hits. AID 651674;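 active = mean inhibition across replicate wells exceeding the computed hit threshold, cut at about 13% in these data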;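 also: light from luciferase halves that rejoin when HNF4 fusion proteins dimerize; 0% = DMSO only wells and the 100% control is not given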
NOD2-RIPK2 conf: NOD2-RIPK2 interaction inhibition confirmed. shares compounds with NOD2 RIPK2 PPI. CHO cells, NOD2-RIPK2 BLA complementation, CCF4 FRET. inhibition, % at 4.98 µM. 1,200 compounds, 70% hits;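 active = mean inhibition across replicates above a set limit taken from the earlier primary screen, cut at about 21% in these data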;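 also: 0% = DMSO-only wells and the high end = clavulanate BLA-blocked wells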
BLA counter: hits BLA reporter in NOD2-RIPK2 inhibitor counterscreen; CHO BLA reporter, CCF4 FRET ratio; 1,200 compounds, 57% hits; shares compounds with NOD2 RIPK2 PPI; AID 624371; inhibition, % at 4.98 µM;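 active = mean inhibition above the low-control mean inhibition plus three low-control SD, cut at about 11% in these data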;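 also: 0% = DMSO only wells and 100% = clavulanate high control wells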
The depositor's hits bear a star; nt = no result given.

SMILES | TLR4-MyD88 BLA | HTR2A ag | NOD2 RIPK2 PPI | CRFBP-R2 block | ABHD5 PLIN5 PPI | TLR9-MyD88 block | ABHD5 PLIN5 conf | HNF4 split-luc | NOD2-RIPK2 conf | BLA counter
CC1CC(C)CN(S(=O)(=O)N2CCCC(C(=O)NCCc3ccccc3)C2)C1 (stereo not given) | nt | -2.5 | -1.4 | -3.0 | 0.8 | -6.0 | nt | nt | nt | nt
Cc1ccc(NC(=O)CSc2nnc(Cn3cnc4ccccc43)o2)cc1 | 7.4 | 7.7 | -7.5 | -0.5 | 0.1 | 1.5 | nt | nt | nt | nt
COc1cc(/C=C2/CCc3ccccc3C2=O)cc(OC)c1OC | -0.1 | -1.5 | -0.7 | 8.1 | 14.8 | -7.9 | nt | nt | nt | nt
CC[C@@H](C)[C@H](NC(=O)OC(C)(C)C)c1nnc(S(=O)(=O)Cc2cc(C)ccc2C)o1 | 10.6 | -8.3 | 59.2* | 28.1 | 60.9* | -2.0 | 72.2* | 102.0* | 52.5* | -4.2
Cc1ccc2nc(N(CCN(C)C)C(=O)/C=C/c3cccs3)sc2c1 | -14.8 | -3.7 | 22.4* | -64.1 | 35.0* | 16.1 | 17.7 | 6.0 | 32.3* | 25.2*
O=C(Nc1nnc(-c2ccco2)s1)C1CCCCC1 | -0.3 | 5.2 | -8.1 | -16.4 | 5.3 | 6.1 | nt | nt | nt | nt
O=C(NCc1ccccc1)c1cc(C2CCCN(C(=O)c3ccccc3)C2)on1 (stereo not given) | nt | 2.5 | -4.7 | nt | 1.2 | nt | nt | nt | nt | nt
C=C1C(=O)[C@]23C[C@H]1CCC2[C@@]1(C)C(C[C@@H]3O)[C@](C)(C(=O)OC)CC[C@@H]1O (stereo not given in full) | nt | -1.1 | 76.6* | nt | 38.8* | nt | 66.8* | 107.9* | 67.0* | 9.8
ClC(Cl)(c1nnnn1-c1ccccc1)c1nnnn1-c1ccccc1 | -1.2 | 11.0 | 42.3* | -31.1 | 87.0* | 12.3 | 74.1* | 102.7* | 42.2* | 7.0
N#Cc1ccccc1Cn1cc(/C=C/[N+](=O)[O-])c2ccccc21 | -5.5 | -0.1 | 41.6* | -83.4 | 69.1* | 6.8 | 100.3* | 95.8* | 69.8* | 9.3
COC1=C(OC)C(=O)C(Sc2ccc3ccccc3c2)=CC1=O | nt | 1.4 | 25.1* | -43.4 | 81.0* | 20.0 | 72.1* | 103.8* | 69.5* | 31.4*
CN(C(=O)c1ccc(NC(=O)Cc2ccc(NC(=O)C3CCCN(C(=O)CCc4ccccc4)C3)cc2)cc1)C1CCCC1 (stereo not given) | nt | -3.9 | -7.4 | 31.7 | 8.0 | 5.3 | nt | nt | nt | nt
C#CCN(C[C@@H]1[C@@H](OC(=O)NCc2ccccc2F)[C@@H](OC(=O)NCc2ccccc2F)Cn2c(=O)n(CCCCCC)c(=O)n21)S(=O)(=O)c1ccc(C)cc1 | nt | -9.0 | -2.4 | 5.8 | -7.0 | 0.6 | nt | nt | nt | nt
O=C1COc2ccccc2C(c2nc3ccccc3[nH]2)N1C1CC1 (stereo not given) | nt | 3.3 | -7.4 | nt | 6.8 | nt | nt | nt | nt | nt
CC(=O)Oc1ccccc1C(=O)C=Cc1cccc([N+](=O)[O-])c1 | nt | -7.0 | 60.1* | -35.7 | 98.8* | 7.4 | 103.7* | 108.6* | 71.4* | -4.5
Cc1cccc2sc(N(CCCN(C)C)C(=O)c3ccco3)nc12 | 2.8 | -2.6 | 5.7 | -15.8 | 17.9 | -2.4 | nt | nt | nt | nt
CC(C)(C)C(=O)Nc1sc(-c2ccccc2)cc1C(=O)O | nt | -3.7 | -1.4 | 15.8 | 2.1 | 2.2 | nt | nt | nt | nt
CC1NC(=O)c2cc3ccccc3cc2-n2c1nc1cc(Cl)ccc1c2=O (stereo not given) | nt | 0.7 | -1.1 | -15.0 | -9.0 | 2.8 | nt | nt | nt | nt
CC(C)[C@H](NC(=O)OC(C)(C)C)c1nnc(S(=O)(=O)Cc2c(F)cccc2Cl)o1 | nt | -3.7 | 68.6* | -25.7 | 71.4* | 15.7 | 84.6* | 108.0* | 69.7* | 9.6
O=C(Nc1cccnc1)C1Cc2c(-c3ccc4c(c3)OCO4)ccnc2O1 (stereo not given) | nt | 4.8 | -1.0 | nt | -4.5 | nt | nt | nt | nt | nt
COC(=O)[C@H](Cc1ccccc1)NC(=O)Cn1cnc2c(OCc3ccccc3)ncnc21 | nt | 0.6 | -6.5 | 10.3 | 0.7 | -1.1 | nt | nt | nt | nt
CCN(CC)c1ccc(C(=C2C=CC(=[N+](CC)CC)C=C2)c2ccc(N(CC)CC)cc2)cc1 | nt | 12.3 | 41.0* | 24.8 | 64.4* | 18.1 | 57.8* | 58.4* | 49.3* | -7.4
COc1cc(C=C2C(=O)C=CC2=O)ccc1O | nt | 12.6 | 65.6* | nt | 99.2* | nt | 94.4* | 107.6* | 93.2* | 30.3*
CC1=C(C)CS(=O)N(S(=O)(=O)c2ccc(Cl)cc2)C1 (stereo not given) | 0.2 | 8.9 | 37.0* | 32.0 | 79.9* | 9.4 | 93.0* | 108.8* | 28.8* | 2.7
CC(=O)N(c1ccc2oc(=O)sc2c1)S(=O)(=O)c1cccs1 | 6.4 | 4.2 | -8.4 | -9.9 | 8.9 | 4.5 | nt | nt | nt | nt
SMILES | TLR4-MyD88 BLA | HTR2A ag | NOD2 RIPK2 PPI | CRFBP-R2 block | ABHD5 PLIN5 PPI | TLR9-MyD88 block | ABHD5 PLIN5 conf | HNF4 split-luc | NOD2-RIPK2 conf | BLA counter
Cc1ccc(S(=O)(=O)N2C[C@@H](C)[C@]3(C2)[C@H](O)[C@H](OC(=O)Nc2cccs2)C[C@H]2C(=O)N(c4ccccc4)C(=O)[C@H]23)cc1 | nt | 0.6 | -1.7 | -10.0 | 3.4 | 10.3 | nt | nt | nt | nt
COc1cccc(C(=O)Nc2ccc3c(c2)OC[C@H](C)N(C(=O)C2CCCC2)C[C@@H](C)[C@@H](OC)CN(C)C3=O)c1 | nt | -0.9 | -3.5 | nt | 2.1 | nt | nt | nt | nt | nt
CC(=O)Nc1cc(-c2cccnc2)cn2c(-c3cccc(C(F)(F)F)c3)cnc12 | nt | 2.0 | 7.9 | nt | 5.5 | nt | nt | nt | nt | nt
COCCCN1C(=O)C(CC(=O)NCc2cccc3ccccc23)CC(C(=O)N(C(C)C)C(C)C)=C1C (stereo not given) | nt | 3.1 | -2.0 | nt | 3.4 | nt | nt | nt | nt | nt
Cc1ccccc1CS(=O)(=O)c1nnc([C@H](CC(C)C)NC(=O)OC(C)(C)C)o1 | 10.9 | -7.4 | 25.5* | -11.6 | 44.5* | -0.1 | 68.9* | 90.5* | 42.4* | -4.8
CCOC(=O)N1CCN(C(=O)C2CCN(C(=O)c3ccccc3C)CC2)CC1 | nt | -2.2 | 21.7* | -12.5 | 25.6* | 14.0 | 38.2* | 91.0* | 71.1* | 17.6*
C#CCN(C[C@@H]1[C@@H](OC(=O)NCc2ccccc2F)[C@@H](OC(=O)NCc2ccccc2F)Cn2c(=O)ccc(=O)n21)S(=O)(=O)c1ccc(C)cc1 | nt | 1.8 | 22.7* | -14.3 | 39.7* | -2.0 | 58.3* | 27.0* | 21.5* | -3.0
O=C(Nc1ccc(Br)cc1)c1ccc(N2C(=O)C3CC=CCC3C2=O)cc1 (stereo not given) | -10.4 | -1.2 | 4.5 | -3.1 | 9.8 | 7.0 | nt | nt | nt | nt
N#CC1C(=O)c2ccccc2C1c1ccccc1 (stereo not given) | nt | -3.1 | 48.1* | 21.2 | 72.8* | 6.8 | 7.7 | 98.2* | -6.3 | 0.2
